Results from the supplement of paper PMC6555819.

Assays:
Experiment in all cases: PBM binding z-score (relative to random genomic background probes); higher = stronger binding; sequences stand for … in GC…GCGATTGACAGCGTAGAATGAAGG
[1] = system: FXR:RXRa (NR concentration 270 nM, RXRa partner concentration 90 nM)
Outline: (§1)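 The probes on custom Agilent 4×180K protein-binding microarrays were double-stranded, with 34-nt variable regions bearing direct-repeat seeds, single-nucleotide variants, half-site ablations and random human genomic background sequences. Incubation lasted 1 h with ligand-free nuclear receptor dimers in PBS pH 7.4, 2% milk, 0.02% Triton X-100, 1 mM DTT, 0.2 mg/mL BSA and 0.4 mg/ml salmon testes DNA. Antibodies against each partner (one per run) detected bound dimers, and fluorescence scans were regression-normalized. Binding z-scores take the random background probes as reference.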

[2] = system: LXRa:RXRa (NR concentration 270 nM, RXRa partner concentration 90 nM)
Outline: as §1

[3] = system: LXRa homodimer (NR concentration 270 nM)
Outline: as §1

[4] = system: LXRb:RXRa (NR concentration 270 nM, RXRa partner concentration 90 nM)
Outline: as §1

[5] = system: LXRb homodimer (NR concentration 270 nM)
Outline: as §1

[6] = system: PPARa:RXRa (NR concentration 270 nM, RXRa partner concentration 90 nM)
Outline: as §1

[7] = system: PPARg:RXRa (NR concentration 180 nM, RXRa partner concentration 90 nM)
Outline: as §1

[8] = system: PPARg:RXRa 270nM:90nM, anti-RXR (NR concentration 270 nM, RXRa partner concentration 90 nM)
Outline: as §1

[9] = system: PPARg:RXRa 30nM:10nM, anti-RXR (NR concentration 30 nM, RXRa partner concentration 10 nM)
Outline: as §1

[10] = system: PPARg:RXRa 90nM:30nM, anti-RXR (NR concentration 90 nM, RXRa partner concentration 30 nM)
Outline: as §1

[11] = system: PPARg:RXRa DBDmut IVT, anti-RXR (DBD mutation: RXRa K156A/R161A, NR concentration 270 nM, RXRa partner concentration 90 nM)
Outline: as §1

[12] = system: PPARg:RXRa IVT, anti-PPARg (NR concentration 270 nM, RXRa partner concentration 90 nM)
Outline: as §1

[13] = system: PPARg DBDmut:RXRa IVT, anti-PPARg (DBD mutation: PPARg1 K132A/R137A, NR concentration 270 nM, RXRa partner concentration 90 nM)
Outline: as §1

[14] = system: PPARg DBDmut IVT, anti-PPARg (DBD mutation: PPARg1 K132A/R137A, NR concentration 270 nM)
Outline: as §1

[15] = system: PPARg homodimer (NR concentration 180 nM)
Outline: as §1

[16] = system: PXR:RXRa (NR concentration 270 nM, RXRa partner concentration 90 nM)
Outline: as §1

[17] = system: PXR homodimer (NR concentration 270 nM)
Outline: as §1

[18] = system: RARa:RXR (NR concentration 270 nM, RXRa partner concentration 90 nM)
Outline: as §1

[19] = system: RARa homodimer (NR concentration 270 nM)
Outline: as §1

[20] = system: RARb:RXRa (NR concentration 270 nM, RXRa partner concentration 90 nM)
Outline: as §1

Row | Sequence | PBM binding z-score [1] | PBM binding z-score [2] | PBM binding z-score [3] | PBM binding z-score [4] | PBM binding z-score [5] | PBM binding z-score [6] | PBM binding z-score [7] | PBM binding z-score [8] | PBM binding z-score [9] | PBM binding z-score [10] | PBM binding z-score [11] | PBM binding z-score [12] | PBM binding z-score [13] | PBM binding z-score [14] | PBM binding z-score [15] | PBM binding z-score [16] | PBM binding z-score [17] | PBM binding z-score [18] | PBM binding z-score [19] | PBM binding z-score [20]
1 | TCATATAGGTAAACAGGTGATAGTCCGTAAGTTA | 0.91 | 0.907 | 0.318 | 0.806 | -0.237 | 1.73 | 2.35 | 3.2 | 4.04 | 3.64 | 4.54 | 3.86 | 2.2 | 1.3 | 1.51 | 0.551 | 0.241 | 0.892 | 1.46 | 0.497
2 | AGAACGAGGGCACGCCGAGTTGATAGCAGAGTAG | 0.906 | 0.551 | -0.503 | 0.0965 | -0.66 | 2.36 | 2.1 | 1.92 | 0.0797 | 0.871 | 3.84 | 4.08 | 0.68 | -0.645 | 0.0729 | 1.38 | 0.119 | 0.82 | -0.438 | 2.57
3 | AGTATTAGTTGACTTAGGGCAACCGATACGACGC | 0.048 | 0.00134 | 0.42 | 0.0482 | 0.3 | 0.128 | 0.82 | 0.435 | 0.448 | 0.623 | -0.0999 | 0.548 | 0.229 | 1.16 | 0.56 | 0.237 | 0.692 | 0.353 | 1 | 1.12
4 | ATATTTAGGTTATCGGGTCATTCAGTTTGCGCAT | 3.46 | 3.38 | 3.11 | 3.44 | 2.37 | 4.75 | 5.55 | 5.51 | 3 | 4.66 | 6.89 | 6.64 | 4.67 | 4.42 | 4.15 | 3.9 | 8.95 | 4.06 | 4.33 | 2.93
